In a collection of fitness landscapes (doi:10.1126/science.1257360) one finds enrichment ratio data, which are given here for 154 variants.

Over roughly 140,000 sequences, “enrichment ratio after two sorts for PhoP signalling” has its median near 0; the highest 2% begin near 11. The sample holds the highest values, similar sequences and a random draw of the others, so the mix is not that of the screen. Some results are limits rather than exact numbers.

B1: PhoQ; a variant is named by its letters at X, in order, P23837 (parent)
chain: MKKLLRLFFPLSLRVRFLLATAAVVLVLSLAYGMVALIGYSVSFDKTTFRLLRGESNLFYTLAKWENNKLHVELPENIDKQSPTMTLIYDENGQLLWAQRDVPWLMKMIQPDWLKSNGFHEIEADVNDTSLLLSGDHSIQQQLQEVREDDDDAEMTHSVAVNVYPATSRMPKLTIVVVDTIPVELKSSYMVWSWFIYVLSANLLLVIPLLWVAAWWSLRPIEALAKEVRELEEHNRELLNPATTRELTSLVRNLNRLLKSERERYDKYRTTLTDLTHSLKTPLXXLQXXLRSLRSEKMSVSDAEPVMLEQISRISQQIGYYLHRASMRGGTLLSRELHPVAPLLDNLTSALNKVYQRKGVNISLDISPEISFVGEQNDFVEVMGNVLDNACKYCLEFVEISARQTDEHLYIVVEDDGPGIPLSKREVIFDRGQRVDTLRPGQGVGLAVAREITEQYEGKIVAGESMLGGARMEVIFGRQHSAPKDE

The test covers variants of B1. The test can be described thus: enrichment ratio after two sorts for PhoP signalling (ratio (wild type AVST 3.29)); higher = more functional. Particulars: with PhoP (E. coli).
As to PREH, the enrichment ratio is no more than 0.25.
Take GASC: the enrichment ratio is no more than 0.25.
To FFHE belongs no more than 0.25.
With DQPT, the enrichment ratio was no more than 0.25.
Turning to LMDV, the enrichment ratio is no more than 0.25.
On to FSAH, for which the enrichment ratio is 0.363.
Turning to SQND, the enrichment ratio was no more than 0.25.
Consider IRPQ, for which the enrichment ratio was no more than 0.25.
To YYNE belongs no more than 0.25; to GEVY, 15.9.
To GEVA belongs no more than 0.25.
In the case of GEYY, the enrichment ratio is no more than 0.25.
Turning to GEVM, the enrichment ratio was 13.6.
Turning to GEGM, the enrichment ratio is no more than 0.25.
To GEVG belongs 8.67.
To ISQH belongs no more than 0.25.
To HWRW belongs no more than 0.25; to LGRG, no more than 0.25; to HLTF, no more than 0.25.
For the variant LNAM, the enrichment ratio is no more than 0.25.
To GIRM belongs no more than 0.25; to MNAM, 1.4.
NNAM: the enrichment ratio is no more than 0.25.
With GIAM, the enrichment ratio came to 33.4.
To GMGM belongs no more than 0.25.
To GIMD belongs no more than 0.25; to GMTM, no more than 0.25; to TNAM, 15.7.
To GMAM belongs 24.3; to GNAM, 35.8.
Consider TNCK, for which the enrichment ratio is no more than 0.25.
With RPAK, the enrichment ratio is no more than 0.25.
To YHSF belongs no more than 0.25; to QLDG, no more than 0.25; to PCCG, no more than 0.25.
As to DCDI, the enrichment ratio was no more than 0.25.
To YLVR belongs no more than 0.25; to QLDF, no more than 0.25.
Regarding IHCL, the enrichment ratio was no more than 0.25.
As for FHCR, the enrichment ratio was no more than 0.25.
On to VVAM, for which the enrichment ratio was no more than 0.25.
To LQPE belongs no more than 0.25; to YRAY, no more than 0.25.
To SGNT belongs no more than 0.25; to SGLI, 16.2.
To SGDN belongs no more than 0.25; to SGLA, 8.41.
As for SGLT, the enrichment ratio is 12.3.
Consider SGDK, for which the enrichment ratio is no more than 0.25.
To KDVP belongs no more than 0.25; to RAKD, no more than 0.25.
To KKSI belongs no more than 0.25; to AISW, 11.4.
To TISK belongs 3.65; to ARSI, no more than 0.25; to HKSI, no more than 0.25.
Regarding WISW, the enrichment ratio was no more than 0.25.
To TISR belongs 6.92; to AQSI, 18.6; to AQRK, no more than 0.25.
To TKSI belongs 14.9; to TISI, 16.9; to ADSW, no more than 0.25.
Regarding SLDN, the enrichment ratio is no more than 0.25.
To QVPH belongs no more than 0.25.
To WSQP belongs no more than 0.25; to DYLR, no more than 0.25.
For the variant WNLT, the enrichment ratio was no more than 0.25.
To RHIF belongs no more than 0.25.
On to HCDL, for which the enrichment ratio was no more than 0.25.
To AKDH belongs no more than 0.25; to WISI, no more than 0.25.
To AHSI belongs no more than 0.25; to AKSI, 22.7; to ADSI, no more than 0.25.
As to AISI, the enrichment ratio came out at 22.
With ENLY, the enrichment ratio was no more than 0.25.
To RIVL belongs no more than 0.25; to YQAH, no more than 0.25; to TFMT, no more than 0.25.
For the variant GILI, the enrichment ratio came to 8.37.
To NVLI belongs no more than 0.25; to HGLI, 13.3.
Consider HGCI, for which the enrichment ratio was determined as 17.9.
To LNLI belongs no more than 0.25; to GVLA, 4.95.
Take HYLI: the enrichment ratio is no more than 0.25.
As for HGDK, the enrichment ratio was no more than 0.25.
To HGCS belongs no more than 0.25.
To GNLI belongs 15.8; to GVLI, 15.6.
To HGCK belongs no more than 0.25.
Consider LTRF, for which the enrichment ratio was no more than 0.25.
In the case of QPSN, the enrichment ratio is no more than 0.25.
To PTQL belongs no more than 0.25; to YSHY, no more than 0.25.
To QGLI belongs 13.3; to WGLA, no more than 0.25.
For the variant TGLI, the enrichment ratio came to 12.2.
As to WGLI, the enrichment ratio is 13.6.
To NGLI belongs 2.73.
As to CFLI, the enrichment ratio was no more than 0.25.
Consider QGDK, for which the enrichment ratio was no more than 0.25.
As to CNHF, the enrichment ratio is no more than 0.25.
As to WGLT, the enrichment ratio was no more than 0.25.
With FFLI, the enrichment ratio was no more than 0.25.
Turning to RGLI, the enrichment ratio was no more than 0.25.
To CNLI belongs 12.7; to VTWM, no more than 0.25.
To QDLV belongs no more than 0.25; to WQPN, no more than 0.25.
Regarding FGKS, the enrichment ratio is no more than 0.25.
For GGLI, the enrichment ratio worked out at 11.9.
Turning to TKLI, the enrichment ratio came to 13.
To NILI belongs 0.917; to MGLI, 14.4; to MGLS, 5.14.
To MKLI belongs 3.78; to AKLI, 4.91.
To MGDK belongs no more than 0.25.
For the variant YHLI, the enrichment ratio is no more than 0.25.
In the case of PKIA, the enrichment ratio is no more than 0.25.
Consider NPEC, for which the enrichment ratio is no more than 0.25.
DYPI: the enrichment ratio was no more than 0.25.
To HHAA belongs no more than 0.25; to VYEG, no more than 0.25; to GTRK, no more than 0.25.
To AKAK belongs no more than 0.25; to DHNF, no more than 0.25.
WHAF: the enrichment ratio is no more than 0.25.
To TGVN belongs 5.82.
To SGGD belongs no more than 0.25.
To SGPN belongs no more than 0.25.
Regarding SGVS, the enrichment ratio turned out to be 13.
To SGKH belongs no more than 0.25; to SGVN, 16.8.
To SGQN belongs no more than 0.25; to SGVA, 19.
To SGVG belongs 5.22; to SGVK, no more than 0.25; to SGQH, 11.9.
SGWI: the enrichment ratio was 2.76.
On to VDSY, for which the enrichment ratio is no more than 0.25.
To ELCR belongs no more than 0.25.
For DCKP, the enrichment ratio is no more than 0.25.
To MYPK belongs no more than 0.25.
In the case of EFWG, the enrichment ratio was no more than 0.25.
Turning to AFDK, the enrichment ratio is no more than 0.25.
For FLSH, the enrichment ratio was no more than 0.25.
To MHCH belongs no more than 0.25; to SEFH, 4.4.
In the case of EFPG, the enrichment ratio is no more than 0.25.
To REIT belongs no more than 0.25.
For the variant HGRF, the enrichment ratio was no more than 0.25.
